Results taken from the supplement of paper PMC13380429.
Values without a mark were called inactive.

Tested on: Vero E6 infected with SARS-CoV-2
Experiment: inhibition of SARS-CoV-2 cytopathic effect; higher = more antiviral protection, active = above 15
Details: 8.33 nM; 48 h

Compound | inhibition of SARS-CoV-2 cytopathic effect [%]
O=C(Nc1cccnc1)c1cc(-c2ccnc(F)c2)ccc1OCc1ccccc1 | -0.98
COc1ccccc1C(=O)Nc1cccc(NC(=O)c2cccc(C)c2)c1 | 2.12
CCC1(CC)C(=O)C=CNC1=O [pyrithyldione] | 0.58
c1ccc(CCCCN2CCC(c3ccccc3)CC2)cc1 | -0.15
O=c1oc2ccccc2c(O)c1Cc1c(O)c2ccccc2oc1=O [dicoumarol] | 0.88
CC(C)NCC(O)COc1cccc2[nH]c3ccccc3c12 (centres undefined) [carazolol] | -2.21
CCN(c1ccccc1)c1cc(=NC)n(C)c(C)n1 | -5.43
CC(C)(O)[C@@H]1[C@H]2OC(=O)[C@@H]1[C@]1(O)C[C@H]3O[C@]34C(=O)O[C@H]2[C@]14C [picrotin] | 1.31
COc1ccc(-c2ccc3c(N4CCOCC4)nc(N4C[C@@H](C)O[C@@H](C)C4)nc3n2)cc1CO | 0.2
O=c1[nH]cnc2c1ncn2[C@H]1CC[C@@H](CO)O1 [didanosine] | -2.03
CC(C)(C)CC(C)(C)c1ccc(O)c(Cc2ccc(Cl)cc2Cl)c1 [clofoctol] | 0.06
O=C(CNC(=O)c1cccc(C(F)(F)F)c1)N[C@@H]1CCN(Cc2ccc(Cl)cc2)C1 [teijin-compound-1] | -0.19
O=C1c2cc(Cl)ccc2OC2CCON12 (centres undefined) [seclazone] | 1.68
Nc1ncnc2c1ncn2[C@H]1CC[C@@H](CO)O1 [dideoxyadenosine] | 2.41
